Many of the other results were omitted from the sample, so hits are more common in it than they were.
BL2 CD40 inh: CD40 pathway inhibition in BL2 cells. BL2 NF-kB luciferase reporter, CD40L-induced, 4 h. inhibition, % at 10 µM. 83,000 compounds, 0.94% hits;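 active = mean inhibition of at least 50% with a set share of replicates also reaching that level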;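 also: 0% = neutral control wells and 100% = IKK inhibitor VII at 50 µM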
Starred values were filed as active, the others as inactive; [ ] = remark or other dose.

`C[C@@H]1CN([C@H](C)CO)C(=O)c2c(c3ccccc3n2C)-c2ccccc2CO[C@H]1CN(C)C(=O)Oc1ccccc1` gave BL2 CD40 inh 9.
COc1cccc2c1N=C1CCCC3CN(C(C)=O)CCC123 (stereo not drawn) was read as BL2 CD40 inh 2.
Cc1nn(Cc2ccccc2)c(C)c1C(=O)OCC(=O)Nc1cc(S(C)(=O)=O)ccc1Cl was read as BL2 CD40 inh 2.
`C[C@]12CCC3C(C(=O)C[C@H]4C[C@@H](O)CC[C@]34C)C1CCC2=O` (stereo partly drawn) gave BL2 CD40 inh -2.
Screening NC(N)=N/N=C/c1cn(-c2ccccc2)nc1-c1cccs1 returned BL2 CD40 inh 87*.
For O=C(O)[C@H]1[C@H](CO)[C@H]2Cn3c(ccc(-c4ccccc4F)c3=O)[C@@H]1N2C(=O)Nc1ccccc1 the results were BL2 CD40 inh -8[25 µM].
For O=C(Cc1cccnc1)N1CCCCN2[C@H](CO)[C@@H](c3ccc(C#CC4(O)CCCC4)cc3)[C@@H]2C1 the results were BL2 CD40 inh -2[25 µM].
COc1cc2cc(C(=O)N3CC(COS(C)(=O)=O)c4ccc(O)cc43)[nH]c2c(OC)c1OC (stereo not drawn) was read as BL2 CD40 inh 91*.
O=C1CNC[C@@H]2[C@@H](c3ccc(Br)cc3)[C@H](CO)N12 was read as BL2 CD40 inh -17[25 µM].
For O=C(Cc1cccnc1)N1CCCCN2[C@H](CO)[C@@H](c3ccc(C#CC4CCCC4)cc3)[C@H]2C1 the results were BL2 CD40 inh -6[25 µM].
`O=C(O)C[C@@H]1CC[C@H]2NC[C@@H](O)COC[C@@H]2O1` gave BL2 CD40 inh 1[25 µM].
`CN1[C@@H]2CN(CC3CC3)C[C@H]1C2c1ccc(Br)cc1` (stereo partly drawn) gave BL2 CD40 inh -14.
`CC(=O)OC(C)(C)/C=C/C(=O)C(C)(O)C1C(O)CC2(C)C3CC=C4C(CC(O)C(=O)C4(C)C)C3(C)C(=O)CC12C` (stereo not drawn) gave BL2 CD40 inh 60*.
FC(F)(F)CN1C[C@@H]2C(c3ccccc3)[C@H](C1)N2CC1CC1 (stereo partly drawn) was read as BL2 CD40 inh 3.
`COc1ccc(OC(=O)N(C)C[C@@H]2OCc3ccccc3-c3c(n(C)c4ccccc34)C(=O)N([C@@H](C)CO)C[C@H]2C)cc1` gave BL2 CD40 inh 38.
Screening COC(=O)[C@@H]1[C@@H](CO)[C@@H]2Cn3c(ccc(C4=CCCCC4)c3=O)[C@H]1N2C(=O)Cc1ccccn1 returned BL2 CD40 inh -1[25 µM].
For COc1cccc(-c2ccc3n(c2=O)C[C@H]2[C@H](CO)[C@@H](C(=O)O)[C@@H]3N2Cc2ccccc2F)c1 the results were BL2 CD40 inh 5[25 µM].
`CCCN1[C@@H]2Cn3c(ccc(-c4cccc(OC)c4)c3=O)[C@H]1[C@@H](C(=O)OC)[C@@H]2CO` gave BL2 CD40 inh -1[25 µM].
For O=C(Cc1ccncc1)N1CCCCN2[C@H](CO)[C@H](c3ccc(C#Cc4ccccc4F)cc3)[C@H]2C1 the results were BL2 CD40 inh -11[25 µM].
`C[C@H]1CCCC(=O)CCC/C=C/c2cc(O)cc(O)c2C(=O)O1` gave BL2 CD40 inh 43*.
For COC(=O)[C@@H]1[C@@H](CO)[C@@H]2Cn3c(ccc(C4=CCCC4)c3=O)[C@H]1N2C(=O)CC1CC1 the results were BL2 CD40 inh 0[25 µM].
Screening CC=Cc1ccc2n(c1=O)C[C@H]1[C@H](CO)[C@@H](C(=O)OC)[C@@H]2N1S(=O)(=O)c1ccccc1C (mixture of isomers) returned BL2 CD40 inh 4[25 µM].
`FC(F)(F)CN1C[C@@H]2C(c3ccc(Br)cc3)[C@H](C1)N2CC1CC1` (stereo partly drawn) gave BL2 CD40 inh -4.
COc1ccc(CC2C(=O)NC(C)C(=O)N(C)C3C(=O)N(C)C(Cc4ccc(O)c(c4)Oc4ccc(cc4)C3O)C(=O)NC(C)C(=O)NC(C)C(=O)N2C)cc1 (stereo not drawn) was read as BL2 CD40 inh 124*.
`O=C(O)[C@@H]1[C@@H](CO)[C@@H]2Cn3c(ccc(-c4ccccc4)c3=O)[C@H]1N2S(=O)(=O)c1ccccc1F` gave BL2 CD40 inh 5[25 µM].
For CC(C)NC(=O)N1CC2C(c3ccccc3)C(C1)N2C (stereo not drawn) the results were BL2 CD40 inh 0.
O=C([C@H]1N[C@H]2c3cccc(=O)n3C[C@H]2[C@@H]1CO)N1CCCCC1 was read as BL2 CD40 inh 1[25 µM].
For CCN1CC2(COC(=O)c3ccccc3N3C(=O)CC(C)C3=O)CCC(OC)C34C5CC6C(OC)CC(O)(C5C6OC)C(O)(C(OC)C23)C14 (stereo not drawn) the results were BL2 CD40 inh 5[25 µM].
C=CCN1[C@@H]2CN(S(C)(=O)=O)C[C@H]1C2c1ccccc1 (stereo partly drawn) was read as BL2 CD40 inh -1.
`c1cc(-c2ccc(C3[C@H]4CNC[C@@H]3N4CC3CC3)cc2)ccn1` (stereo partly drawn) gave BL2 CD40 inh -5.
Screening CCOP(=O)(CCP(=O)(OCC)OCC)OCC.C[CH2][Sn]([Cl])([Cl])[CH2]C returned BL2 CD40 inh 59*.
For C=CCN1CCC23c4c5ccc(O)c4OC2/C(=N\NC(=O)c2ccccc2)CCC3(O)C1C5 (stereo not drawn) the results were BL2 CD40 inh -12[25 µM].
CC1=NNC(=O)C1Br (stereo not drawn) was read as BL2 CD40 inh 52*.
`C#CCN1C(C)=C(C(=O)CCO)C(c2cccc(-n3oo3)c2)C(C(=O)OC)=C1C` (stereo not drawn) gave BL2 CD40 inh 4[25 µM].
C/C=C/c1ccc(C2[C@@H]3CN(C(=O)C4CCC4)C[C@H]2N3)cc1 (stereo partly drawn) was read as BL2 CD40 inh 10.
O=C1NC(=O)c2c1c1c3ccccc3[nH]c1c1[nH]c3ccccc3c21 was read as BL2 CD40 inh 69*[25 µM].
`C[C@]12CCC3C(CC[C@@H]4C[C@H](O)CC[C@]34C)C1CCC2=O` (stereo partly drawn) gave BL2 CD40 inh 11.
For C[C@@H]1O[C@@H](O[C@H]2C[C@@H](O)[C@]3(CO)[C@H]4[C@H](O)C[C@]5(C)[C@@H](C6COC(=O)C6)CC[C@]5(O)[C@@H]4CC[C@]3(O)C2)[C@H](O)[C@H](O)[C@H]1O (stereo partly drawn) the results were BL2 CD40 inh 67*.
Screening COC(=O)[C@@H]1[C@@H](CO)[C@@H]2Cn3c(ccc(/C=C/c4ccccc4)c3=O)[C@H]1N2CC1CCCC1 returned BL2 CD40 inh 16[25 µM].
`O=C(Cc1ccccn1)N1CCCCN2[C@H](C1)[C@@H](c1ccc(Br)cc1)[C@@H]2CO` gave BL2 CD40 inh 0[25 µM].
For CC=Cc1ccc2n(c1=O)C[C@@H]1[C@@H](CO)[C@H](C(=O)OC)[C@H]2N1C(=O)CC1CC1 (mixture of isomers) the results were BL2 CD40 inh -19[25 µM].
COc1cccc(-c2ccc([C@@H]3[C@H]4CN(C(=O)Cc5ccncc5)CCCCN4[C@H]3CO)cc2)c1 was read as BL2 CD40 inh -4[25 µM].
`O=C(Cc1cccnc1)N1CCCCN2[C@@H](CO)[C@@H](c3ccc(C#CC4CCCC4)cc3)[C@@H]2C1` gave BL2 CD40 inh -10[25 µM].
`COC(=O)[C@H]1[C@H](CO)[C@H]2Cn3c(cccc3=O)[C@@H]1N2Cc1nccs1` gave BL2 CD40 inh 8[25 µM].
`C=CCN1[C@@H]2CN(C(=O)NC(C)C)C[C@H]1C2c1ccccc1` (stereo partly drawn) gave BL2 CD40 inh -2.
Screening C/C=C/c1ccc(C2[C@@H]3CN(Cc4cccc(F)c4)C[C@H]2N3)cc1 (stereo partly drawn) returned BL2 CD40 inh 9.
